Publication PMC7862700, “An all-to-all approach to the identification of sequence-specific readers for epigenetic DNA modifications on cytosine”

Tests used:
Experiment in all cases: DAPPL (digital affinity profiling via proximity ligation, sequencing); 10 mM Tris-HCl pH 7.5, 50 mM NaCl, 1 mM DTT, 4% glycerol, room temperature, 30 min; GST-TFs on glutathione beads, 16-mer random dsDNA library, 0.1% formaldehyde crosslink after washing; high values mean tight binding
Conditions in all cases: protein: recombinant; tags: N-terminal GST; dsDNA, one strand shown
[1] = target: T1, FEV (Homo sapiens, UniProt Q99581 1-238)
T1 sequence: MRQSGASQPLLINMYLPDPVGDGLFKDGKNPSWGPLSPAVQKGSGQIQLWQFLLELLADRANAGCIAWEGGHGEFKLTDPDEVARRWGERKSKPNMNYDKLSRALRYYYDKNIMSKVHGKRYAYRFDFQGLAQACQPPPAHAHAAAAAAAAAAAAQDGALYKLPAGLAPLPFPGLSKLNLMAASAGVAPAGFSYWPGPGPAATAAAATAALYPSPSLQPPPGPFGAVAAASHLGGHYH
Outline: (§1)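 Yeast served to express human transcription factors as GST fusions, which were then captured on glutathione beads and labelled with DNA barcodes. Pooled with a tag-only sample, they were incubated with 200 nmole of a 16-mer random double-stranded DNA library for 30 min at room temperature in Tris/NaCl/DTT/glycerol buffer, washed, crosslinked with 0.1% formaldehyde, ligated by proximity, amplified by PCR and sequenced. Dividing each hexamer's read frequency for a factor by its frequency for the tag-only sample gives the binding signal.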

[2] = target: ETV5 (Homo sapiens, UniProt P41161 1-510)
Outline: as §1

[3] = target: T2, SPIC (Homo sapiens, UniProt Q8N5J4 1-248)
T2 sequence: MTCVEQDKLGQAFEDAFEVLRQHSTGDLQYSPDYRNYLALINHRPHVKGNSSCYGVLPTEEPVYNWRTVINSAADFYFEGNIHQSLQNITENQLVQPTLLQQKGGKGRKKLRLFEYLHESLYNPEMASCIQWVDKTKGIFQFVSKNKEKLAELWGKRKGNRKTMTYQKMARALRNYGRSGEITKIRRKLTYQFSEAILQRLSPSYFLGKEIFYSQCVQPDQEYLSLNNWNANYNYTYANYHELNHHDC
Outline: as §1

[4] = target: ELF4 (Homo sapiens, UniProt Q99607 1-663)
Outline: as §1

[5] = target: T3, ELK4 (Homo sapiens, UniProt P28324-2 1-405)
T3 sequence: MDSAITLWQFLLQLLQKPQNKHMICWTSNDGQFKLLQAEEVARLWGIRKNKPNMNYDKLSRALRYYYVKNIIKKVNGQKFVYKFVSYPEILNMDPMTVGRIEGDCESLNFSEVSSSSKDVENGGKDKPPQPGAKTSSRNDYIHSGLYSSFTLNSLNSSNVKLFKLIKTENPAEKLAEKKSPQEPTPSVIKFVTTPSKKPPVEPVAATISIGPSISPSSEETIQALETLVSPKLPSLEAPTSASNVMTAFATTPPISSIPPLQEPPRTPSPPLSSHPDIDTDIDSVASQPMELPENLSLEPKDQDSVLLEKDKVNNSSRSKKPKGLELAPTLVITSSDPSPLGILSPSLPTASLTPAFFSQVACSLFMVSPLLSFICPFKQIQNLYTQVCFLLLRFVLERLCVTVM
Outline: as §1

[6] = target: T4, ETV2 (Homo sapiens, UniProt O00321 1-342)
T4 sequence: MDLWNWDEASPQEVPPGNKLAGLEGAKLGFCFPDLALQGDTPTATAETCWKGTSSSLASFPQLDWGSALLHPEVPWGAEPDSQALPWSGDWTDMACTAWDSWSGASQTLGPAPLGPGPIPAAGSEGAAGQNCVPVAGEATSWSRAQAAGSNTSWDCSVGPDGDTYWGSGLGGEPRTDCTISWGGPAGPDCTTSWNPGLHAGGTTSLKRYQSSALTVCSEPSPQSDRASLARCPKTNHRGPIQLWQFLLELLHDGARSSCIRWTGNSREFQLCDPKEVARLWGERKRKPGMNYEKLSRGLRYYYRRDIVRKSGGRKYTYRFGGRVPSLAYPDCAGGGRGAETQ
Outline: as §1

[7] = target: T5, ELF3 (Homo sapiens, UniProt P78545 1-371)
T5 sequence: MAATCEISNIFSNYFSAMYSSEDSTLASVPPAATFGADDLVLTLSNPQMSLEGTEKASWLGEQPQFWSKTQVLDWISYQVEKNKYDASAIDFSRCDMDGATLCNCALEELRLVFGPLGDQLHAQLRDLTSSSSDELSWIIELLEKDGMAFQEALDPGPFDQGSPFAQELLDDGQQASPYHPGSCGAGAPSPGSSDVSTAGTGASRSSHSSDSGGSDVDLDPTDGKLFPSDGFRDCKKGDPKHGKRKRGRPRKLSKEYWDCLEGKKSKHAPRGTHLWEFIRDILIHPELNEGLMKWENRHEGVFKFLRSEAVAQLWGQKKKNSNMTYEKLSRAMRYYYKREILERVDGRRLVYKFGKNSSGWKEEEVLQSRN
Outline: as §1

[8] = target: T6, ERF (Homo sapiens, UniProt P50548 1-548)
T6 sequence: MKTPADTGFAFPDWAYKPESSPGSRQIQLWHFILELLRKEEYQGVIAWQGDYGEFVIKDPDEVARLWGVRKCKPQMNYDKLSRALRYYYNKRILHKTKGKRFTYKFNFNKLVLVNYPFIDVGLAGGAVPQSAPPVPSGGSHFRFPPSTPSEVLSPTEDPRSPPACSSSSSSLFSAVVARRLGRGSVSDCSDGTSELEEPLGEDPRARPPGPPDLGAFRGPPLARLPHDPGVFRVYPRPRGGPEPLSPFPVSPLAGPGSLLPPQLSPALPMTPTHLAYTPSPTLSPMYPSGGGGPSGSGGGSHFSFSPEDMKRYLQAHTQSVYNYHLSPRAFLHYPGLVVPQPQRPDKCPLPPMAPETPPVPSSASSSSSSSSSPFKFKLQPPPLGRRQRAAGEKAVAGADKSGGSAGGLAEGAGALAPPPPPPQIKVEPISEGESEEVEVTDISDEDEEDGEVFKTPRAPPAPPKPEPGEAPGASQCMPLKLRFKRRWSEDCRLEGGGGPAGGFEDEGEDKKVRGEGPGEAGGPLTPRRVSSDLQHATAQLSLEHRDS
Outline: as §1

[9] = target: T7, ETV3L (Homo sapiens, UniProt Q6ZN32 1-361)
T7 sequence: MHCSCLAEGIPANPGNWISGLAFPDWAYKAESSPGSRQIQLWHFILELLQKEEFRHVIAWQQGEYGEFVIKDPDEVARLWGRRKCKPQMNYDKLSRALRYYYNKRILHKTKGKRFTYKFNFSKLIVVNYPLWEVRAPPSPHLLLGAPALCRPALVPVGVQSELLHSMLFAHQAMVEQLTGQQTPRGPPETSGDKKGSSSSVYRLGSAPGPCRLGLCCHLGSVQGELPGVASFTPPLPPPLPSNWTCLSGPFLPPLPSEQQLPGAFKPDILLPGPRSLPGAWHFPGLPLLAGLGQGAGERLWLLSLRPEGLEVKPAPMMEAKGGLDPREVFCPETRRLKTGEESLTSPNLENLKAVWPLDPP
Outline: as §1

[10] = target: T8, ETS2 (Homo sapiens, UniProt P15036 1-469)
T8 sequence: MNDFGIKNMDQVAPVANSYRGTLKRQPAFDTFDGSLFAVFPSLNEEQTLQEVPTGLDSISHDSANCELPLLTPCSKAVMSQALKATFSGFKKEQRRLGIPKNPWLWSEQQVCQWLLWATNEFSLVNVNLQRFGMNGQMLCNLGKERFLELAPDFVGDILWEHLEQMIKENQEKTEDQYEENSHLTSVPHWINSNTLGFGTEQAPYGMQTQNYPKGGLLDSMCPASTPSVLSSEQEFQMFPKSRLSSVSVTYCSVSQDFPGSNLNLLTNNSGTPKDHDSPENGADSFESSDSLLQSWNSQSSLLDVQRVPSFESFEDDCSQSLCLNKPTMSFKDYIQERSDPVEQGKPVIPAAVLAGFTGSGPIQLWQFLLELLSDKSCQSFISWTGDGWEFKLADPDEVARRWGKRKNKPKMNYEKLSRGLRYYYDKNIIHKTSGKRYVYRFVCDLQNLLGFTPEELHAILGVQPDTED
Outline: as §1

[11] = target: T9, ETV7 (Homo sapiens, UniProt Q9Y603 1-341)
T9 sequence: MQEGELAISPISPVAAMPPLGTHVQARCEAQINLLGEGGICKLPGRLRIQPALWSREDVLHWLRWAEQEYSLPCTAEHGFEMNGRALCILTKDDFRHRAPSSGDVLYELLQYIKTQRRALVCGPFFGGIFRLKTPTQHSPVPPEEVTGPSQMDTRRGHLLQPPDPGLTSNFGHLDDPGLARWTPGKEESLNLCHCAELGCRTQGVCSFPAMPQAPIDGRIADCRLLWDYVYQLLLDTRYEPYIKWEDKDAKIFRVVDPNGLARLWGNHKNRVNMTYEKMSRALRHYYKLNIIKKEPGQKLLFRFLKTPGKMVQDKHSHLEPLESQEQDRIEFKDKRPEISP
Outline: as §1

[12] = target: T10, ELF5 (Homo sapiens, UniProt Q9UKW6-2 1-255)
T10 sequence: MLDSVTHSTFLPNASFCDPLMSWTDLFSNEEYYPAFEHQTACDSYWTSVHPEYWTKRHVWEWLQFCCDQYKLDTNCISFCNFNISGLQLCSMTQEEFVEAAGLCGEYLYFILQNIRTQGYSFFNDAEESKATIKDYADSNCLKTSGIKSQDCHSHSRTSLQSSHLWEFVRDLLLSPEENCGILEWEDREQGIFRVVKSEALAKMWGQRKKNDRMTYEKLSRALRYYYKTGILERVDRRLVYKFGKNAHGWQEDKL
Outline: as §1

[13] = target: T11, ETV3 (Homo sapiens, UniProt P41162-2 1-143)
T11 sequence: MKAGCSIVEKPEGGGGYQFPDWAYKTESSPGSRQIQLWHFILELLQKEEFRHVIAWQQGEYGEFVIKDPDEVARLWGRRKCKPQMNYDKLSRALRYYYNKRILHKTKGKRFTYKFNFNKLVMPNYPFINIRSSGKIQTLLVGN
Outline: as §1

[14] = target: ETV1 (Homo sapiens, UniProt P50549 1-477)
Outline: as §1

[15] = target: T12, SPDEF (Homo sapiens, UniProt O95238 1-335)
T12 sequence: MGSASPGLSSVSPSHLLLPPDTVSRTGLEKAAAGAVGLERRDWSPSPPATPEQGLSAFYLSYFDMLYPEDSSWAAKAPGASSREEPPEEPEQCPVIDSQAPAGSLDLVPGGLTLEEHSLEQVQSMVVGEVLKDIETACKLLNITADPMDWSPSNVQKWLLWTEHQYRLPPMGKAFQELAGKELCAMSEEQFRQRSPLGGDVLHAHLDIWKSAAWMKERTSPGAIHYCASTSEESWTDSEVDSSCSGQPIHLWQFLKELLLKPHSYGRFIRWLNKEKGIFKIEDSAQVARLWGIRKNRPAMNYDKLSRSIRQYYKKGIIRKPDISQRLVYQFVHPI
Outline: as §1

[16] = target: ETV6 (Homo sapiens, UniProt P41212 1-452)
Outline: as §1

Chain of ETV5 (P41161 whole entry): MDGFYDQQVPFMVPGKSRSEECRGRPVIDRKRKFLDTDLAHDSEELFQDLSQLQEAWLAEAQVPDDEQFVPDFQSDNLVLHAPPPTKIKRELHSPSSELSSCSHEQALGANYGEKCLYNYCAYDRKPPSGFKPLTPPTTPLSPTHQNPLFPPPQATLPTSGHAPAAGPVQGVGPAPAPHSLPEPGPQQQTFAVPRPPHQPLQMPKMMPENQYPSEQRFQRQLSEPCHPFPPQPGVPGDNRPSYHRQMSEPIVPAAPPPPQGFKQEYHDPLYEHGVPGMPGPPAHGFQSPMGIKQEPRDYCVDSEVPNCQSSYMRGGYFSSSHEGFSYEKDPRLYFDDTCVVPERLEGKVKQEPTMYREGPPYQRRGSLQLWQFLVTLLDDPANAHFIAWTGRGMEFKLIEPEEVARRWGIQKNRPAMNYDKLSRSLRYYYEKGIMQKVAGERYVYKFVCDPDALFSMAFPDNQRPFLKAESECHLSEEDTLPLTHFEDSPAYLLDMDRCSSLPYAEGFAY
Chain of ELF4 (Q99607 whole entry): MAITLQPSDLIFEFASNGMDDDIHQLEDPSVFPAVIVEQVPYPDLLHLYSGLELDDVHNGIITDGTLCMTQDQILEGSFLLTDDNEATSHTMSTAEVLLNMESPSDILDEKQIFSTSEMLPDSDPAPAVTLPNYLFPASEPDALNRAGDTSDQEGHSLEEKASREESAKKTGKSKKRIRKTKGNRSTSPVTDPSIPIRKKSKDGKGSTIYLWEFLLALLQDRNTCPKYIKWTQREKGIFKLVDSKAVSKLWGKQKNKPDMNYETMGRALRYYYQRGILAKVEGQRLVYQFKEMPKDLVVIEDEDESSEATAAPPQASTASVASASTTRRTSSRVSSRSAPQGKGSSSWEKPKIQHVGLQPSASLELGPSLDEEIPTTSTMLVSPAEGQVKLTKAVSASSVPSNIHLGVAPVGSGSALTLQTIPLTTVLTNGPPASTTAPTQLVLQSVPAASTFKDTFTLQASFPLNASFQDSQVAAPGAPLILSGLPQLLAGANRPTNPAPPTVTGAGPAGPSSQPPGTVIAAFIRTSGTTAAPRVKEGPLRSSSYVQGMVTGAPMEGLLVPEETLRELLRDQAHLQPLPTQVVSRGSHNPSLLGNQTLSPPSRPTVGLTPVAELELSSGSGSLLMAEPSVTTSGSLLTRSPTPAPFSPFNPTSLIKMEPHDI
Chain of ETV6 (P41212 whole entry): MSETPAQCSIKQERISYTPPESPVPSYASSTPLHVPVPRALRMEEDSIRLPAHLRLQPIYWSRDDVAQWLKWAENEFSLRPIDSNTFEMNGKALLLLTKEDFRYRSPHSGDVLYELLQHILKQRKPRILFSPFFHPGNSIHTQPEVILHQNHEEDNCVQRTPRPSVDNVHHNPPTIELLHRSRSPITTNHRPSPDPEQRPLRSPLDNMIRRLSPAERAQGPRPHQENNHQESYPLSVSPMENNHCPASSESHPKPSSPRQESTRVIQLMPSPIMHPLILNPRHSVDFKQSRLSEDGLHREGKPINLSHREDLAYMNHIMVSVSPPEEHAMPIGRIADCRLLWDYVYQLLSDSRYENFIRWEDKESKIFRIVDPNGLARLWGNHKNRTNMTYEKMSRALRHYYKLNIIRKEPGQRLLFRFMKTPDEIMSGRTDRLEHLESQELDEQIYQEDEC
Chain of ETV1 (P50549 whole entry): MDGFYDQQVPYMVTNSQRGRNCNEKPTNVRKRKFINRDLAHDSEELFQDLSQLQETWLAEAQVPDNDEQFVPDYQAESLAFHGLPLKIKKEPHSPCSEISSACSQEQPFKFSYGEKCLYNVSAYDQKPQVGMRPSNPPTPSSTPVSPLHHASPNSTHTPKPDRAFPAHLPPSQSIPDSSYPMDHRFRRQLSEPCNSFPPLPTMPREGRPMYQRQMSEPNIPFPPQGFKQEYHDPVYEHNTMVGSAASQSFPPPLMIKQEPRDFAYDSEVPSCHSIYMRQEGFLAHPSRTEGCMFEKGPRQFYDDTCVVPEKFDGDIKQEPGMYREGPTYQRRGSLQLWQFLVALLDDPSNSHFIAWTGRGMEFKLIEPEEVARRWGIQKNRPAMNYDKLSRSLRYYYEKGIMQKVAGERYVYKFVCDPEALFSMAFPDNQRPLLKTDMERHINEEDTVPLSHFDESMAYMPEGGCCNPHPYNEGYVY

Row | Sequence | binding signal [1] | binding signal [2] | binding signal [3] | binding signal [4] | binding signal [5] | binding signal [6] | binding signal [7] | binding signal [8] | binding signal [9] | binding signal [10] | binding signal [11] | binding signal [12] | binding signal [13] | binding signal [14] | binding signal [15] | binding signal [16]
1 | GTCACT | 1.18 fold enrichment (6-mer frequency, TF over GST control) | 1.14 fold enrichment (6-mer frequency, TF over GST control) | 1.01 fold enrichment (6-mer frequency, TF over GST control) | 1.09 fold enrichment (6-mer frequency, TF over GST control) | 1.07 fold enrichment (6-mer frequency, TF over GST control) | 1.14 fold enrichment (6-mer frequency, TF over GST control) | 1.26 fold enrichment (6-mer frequency, TF over GST control) | 1.07 fold enrichment (6-mer frequency, TF over GST control) | 1.08 fold enrichment (6-mer frequency, TF over GST control) | 1.13 fold enrichment (6-mer frequency, TF over GST control) | 1.09 fold enrichment (6-mer frequency, TF over GST control) | 1.07 fold enrichment (6-mer frequency, TF over GST control) | 1.01 fold enrichment (6-mer frequency, TF over GST control) | – | – | –
2 | CCAAAC | 1.08 fold enrichment (6-mer frequency, TF over GST control) | 1.07 fold enrichment (6-mer frequency, TF over GST control) | 1.16 fold enrichment (6-mer frequency, TF over GST control) | 1.14 fold enrichment (6-mer frequency, TF over GST control) | 1.15 fold enrichment (6-mer frequency, TF over GST control) | 1.07 fold enrichment (6-mer frequency, TF over GST control) | 1.11 fold enrichment (6-mer frequency, TF over GST control) | 1.08 fold enrichment (6-mer frequency, TF over GST control) | 1.12 fold enrichment (6-mer frequency, TF over GST control) | 1.1 fold enrichment (6-mer frequency, TF over GST control) | – | 1.09 fold enrichment (6-mer frequency, TF over GST control) | 1.11 fold enrichment (6-mer frequency, TF over GST control) | 1.02 fold enrichment (6-mer frequency, TF over GST control) | 1.11 fold enrichment (6-mer frequency, TF over GST control) | 1.07 fold enrichment (6-mer frequency, TF over GST control)
3 | CTACAG | 1.04 fold enrichment (6-mer frequency, TF over GST control) | 1.07 fold enrichment (6-mer frequency, TF over GST control) | 1.04 fold enrichment (6-mer frequency, TF over GST control) | 1.02 fold enrichment (6-mer frequency, TF over GST control) | 1.07 fold enrichment (6-mer frequency, TF over GST control) | 1.02 fold enrichment (6-mer frequency, TF over GST control) | 1 fold enrichment (6-mer frequency, TF over GST control) | 1.01 fold enrichment (6-mer frequency, TF over GST control) | 1.13 fold enrichment (6-mer frequency, TF over GST control) | – | – | 1.08 fold enrichment (6-mer frequency, TF over GST control) | – | 1.06 fold enrichment (6-mer frequency, TF over GST control) | 1.09 fold enrichment (6-mer frequency, TF over GST control) | 1.03 fold enrichment (6-mer frequency, TF over GST control)
